Measured values from PubChem BioAssay.

Tested on: Sam68 (KHDRBS1)
Test: compounds binding KHDRBS1 protein – biochemical, small-molecule microarray, 635 nm fluorescence, primary screen (AID 1125);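 also: score merges 667 nm channel intensity with signal to noise over triplicate slides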
Details: higher = more signal

SMILES	composite z-score
COC(=O)[C@@]1(Cc2ccc(OC)cc2)[C@H]2c3cc(C(=O)N4CCCC4)n(Cc4ccsc4Br)c3C[C@H]2CN1C(=O)c1ccccc1	0.374
CCOC(=O)C[C@H]1[C@H](OC(=O)Cc2ccc3c(c2)OCO3)[C@@H](NC(=O)c2ccc(-c3ccccc3)cc2)c2cc(OCCCO)ccc2N1C(=O)c1ccc2ccccc2n1	0.202
COC(=O)[C@@]1(Cc2ccc(F)cc2)[C@H]2c3cc(C(=O)N(C)C)n(CC4CC4)c3C[C@H]2CN1C(=O)c1ccccc1	1.35
CCCCC(=C=CC[C@@H](O)c1ccccc1OCCO)CCO	0.0301
COc1ccc([Si](C)(C)[C@@H]2[C@@H](CCO)O[C@]3(C(=O)N(Cc4ccc(N5C(=O)COc6ccccc65)cc4)c4ccccc43)[C@H]2C)cc1	1.33
CC1CC/C=C\[C@H]2OC34C=CCN(Cn5nnc6ccccc65)C(=O)[C@H]3N(C(CO)C(C)C)C(=O)[C@@H]4C2C(=O)O1 (stereo partly specified)	0.272
CCCCN1CC=CC23O[C@@H]4/C=C\CCC(C)OC(=O)C4[C@H]2C(=O)N(CCCCCO)[C@@H]3C1=O (stereo partly specified)	-0.287
O=C1C[C@]2(c3ccc([N+](=O)[O-])cc3)C(=O)N(CCN3CCOCC3)c3cc(CO)ccc3[C@H]2N1C1CCCCC1	0.197
O=C(O)[C@@]1(CCS(=O)(=O)c2ccccc2)COC(c2ccc(OCCCO)cc2)=N1	-0.39
COc1ccc(C(O)C2C=CC3C(=O)N(c4ccccc4)C(=O)C3N2Nc2ccc(C(C)C)cc2)cc1OCc1ccccc1 (stereo unspecified)	1.33
CC(C)C(=C=CC[C@@H](O)c1ccccc1OCCO)CCO	0.615
CN(C)C(=O)[C@]1(Cc2ccccc2CN=[N+]=[N-])N=C(c2ccc(OCCCO)cc2)O[C@@H]1c1ccccc1CN=[N+]=[N-]	1.32
COc1ccc(C(=O)Nc2cccc(CN3C(=O)[C@]4(O[C@H](CCO)[C@@H]([Si](C)(C)c5ccc(OC)cc5)[C@@H]4C)c4ccccc43)c2)cc1	1.21
CCCCCC1=C2CNC(CCC)(C(=O)OC)C=C2C(C)C1=O (stereo unspecified)	0.273
CCOC(=O)C[C@H]1[C@H](OC(=O)c2cc3ccccc3oc2=O)[C@@H](NC(=O)Cc2ccc(OC)cc2)c2cc(OCCCO)ccc2N1C(=O)c1ccccc1	0.687
COc1ccc([C@H]2C[C@H]3C(Br)=C[C@@H]2C(=O)[C@]32CO2)cc1	-0.99
CCOC(=O)C1=CCC(c2ccccc2)N(S(=O)(=O)CC[Si](C)(C)C)C1 (stereo unspecified)	-0.717
O=C1NCC(=O)N2[C@@H]1C[C@@H](C(=O)O)[C@H]2c1cccc(OCCO)c1	1.33

SMILES	composite z-score
COCCOC(=O)N1C(=O)[C@@]2(c3cc(C#CC4=CCCCC4)ccc31)[C@H](C(=O)N1CCc3cc(OC)c(OC)cc3C1)[C@H]1C(=O)O[C@H](c3ccccc3)[C@H](c3ccccc3)N1[C@@H]2c1ccc(OCCO)cc1	1.29
O=C(NCC(F)(F)F)[C@@H]1c2ccccc2C(=O)N(C2CCCCC2)[C@H]1c1ccc(CO)cc1	0.314
CC(C)OC(=O)C=C1C[C@@H](c2ccccc2C(F)(F)F)O[C@@H](c2ccccc2C(F)(F)F)O1	0.609
COc1ccc([Si](C)(C)[C@H]2[C@H](CC(=O)N3Cc4ccccc4C[C@H]3CO)O[C@@]3(C(=O)N(Cc4ccc(N5CCC5=O)cc4)c4ccccc43)[C@@H]2C)cc1	1.29
C=CCC(OC(C)=O)[C@@H]1[C@@H](N(Cc2cccc3ccccc23)C(=O)c2ccc(-c3ccccc3)cc2)c2cc(OCCCO)ccc2N1C(=O)Cc1ccc(OC)cc1 (stereo partly specified)	-0.0453
COc1ccc(CCNC(=O)[C@@H]2c3ccccc3C(=O)N(C3Cc4ccccc4C3)[C@H]2c2ccc(CO)cc2)cc1	0.73
C=CCNC(=O)[C@H]1[C@@H]2C(=O)O[C@@H](c3ccccc3)[C@@H](c3ccccc3)N2[C@@H](c2ccc(O)cc2)[C@]12C(=O)N(C(=O)OCCOC)c1ccc(C#CCNC(N)=O)cc12	1.13
C=CCC(OC(C)=O)[C@@H]1[C@@H](N(Cc2ccc(-c3cccc(C(F)(F)F)c3)o2)C(=O)Cc2ccc(F)cc2)c2cc(OCCCO)ccc2N1C(=O)Cc1ccc(OC)cc1 (stereo partly specified)	-3.75
Cc1ccc(S[C@]2(C(=O)NCC(F)(F)F)CC(=O)N(C(C)C)[C@@H]2c2ccc(CO)cc2I)cc1	-0.749
O=C1NC(=O)C2C1C=CC(C(O)c1ccccc1)N2Nc1ccc(Cl)cc1Cl (stereo unspecified)	1.33
COc1ccc([Si](C)(C)[C@H]2[C@H](CCO)O[C@@]3(C(=O)N(C)c4c(Br)cc(C)cc43)[C@@H]2C)cc1	0.953
CN1C(=O)C2C=CC(C(O)c3ccc(-c4ccccc4)s3)N(N(c3ccccc3)c3ccccc3)C2C1=O (stereo unspecified)	0.749
COc1ccc(CCNC(=O)[C@@]2(Sc3ccc(C)cc3)CC(=O)N(C3CCCCC3)[C@@H]2c2ccc(CO)cc2I)cc1	1.31
C=CCNC(=O)[C@H]1[C@@H]2C(=O)O[C@@H](c3ccccc3)[C@@H](c3ccccc3)N2[C@@H](c2ccccc2OCCO)[C@]12C(=O)Nc1ccc(C#CC3=CCCCC3)cc12	1.29
C[N+](C)(C)CCCC[C@@H]1NC(=O)[C@@H]2C[C@H](C(=O)NCCCCCN)[C@H](c3cccc(OCCO)c3)N2C1=O	1.32
C=C/C=C/[C@H]1C(=C)CN([C@@H](Cc2ccccc2)C(=O)OC)[C@@H]1[C@H](O)Cc1ccccc1	-0.24
CN1C(=O)C2C=CC(C(O)c3ccc(I)cc3)N(N3CCCCC3)C2C1=O (stereo unspecified)	1.32
O=C1[C@H]2C=C(Br)[C@H](C[C@@H]2c2ccccc2)[C@@]12CO2	0.383
